CHX counter: affects cycloheximide protein synthesis inhibition readout, counter-screen. 300,000 tested, 12% active. AID 2314. max response, %. cell reporter, cycloheximide protein synthesis inhibition counterscreen; in the data active = max response mostly above about 13%, no sharp cut-off; inactive = mostly below about 14%; also: read at 38.3 µM for the half of the compounds with a filed dose; 0% is about no effect
Pf growth 96h: P. falciparum growth inhibition at 96 hour, primary screen for plastid delayed-death inhibitors; P. falciparum luciferase reporter growth, 96 h; 320,000 tested, 6.9% active; Potency, µM (series often up to 28.7 µM), for inactives: top-dose activity change, negative = inhibition, most hits filed as inhibitors; AID 504834; also: potency is read from the fitted curve at half-maximal effect; % is scaled to controls: 0 for no effect and ±100 for the full control effect
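Infected RBCs, 2% Hct / 0.05% parasitemia final; luciferase-reporter P. falciparum; cpd 96 h, 37 C, 5% CO2; luciferase detection reagent; luminescence.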
Shiga inhibitor: Shiga toxin inhibition; Vero cells, Shiga toxin protein synthesis inhibition reporter; inhibition, % at 38.7 µM; 290,000 tested, 9.2% active; AID 2315; in the data active = inhibition mostly above about 28%, no sharp cut-off; inactive = mostly below about 43%; also: 0% is about no effect
HCMV inh: blocks human cytomegalovirus replication; activity change, negative = inhibition, % at 57.5 µM; 410,000 tested, 4.5% active; HFF cells, HCMV-luciferase reporter, 72 h; stronger effect = lower value; in the data active = activity change below about -60%; inconclusive = no clear call, values can overlap the other calls; inactive = above about -39%; also: % is scaled to controls: 0 for no effect and ±100 for the full control effect
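Screen run at 2 compound doses on HFFs infected with reporter HCMV, MOI 1 PFU/cell. Luciferase activity from cell lysates at 72 h post infection gave inhibition relative to buffer-only and Salinomycin wells.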
HCV inh: inhibitors of hepatitis C virus infection; Huh7.5.1 HCVcc-Cre infection, luciferase reporter, 44 h; Potency, µM (titrated, usually from 41.8 µM), for inactives: top-dose activity change, negative = inhibition, actives largely listed as inhibitors; 340,000 tested, 3.4% active; AID 651820; also: potency is read from the fitted curve at half-maximal effect; % is scaled to controls: 0 for no effect and ±100 for the full control effect
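Infectious HCV cell culture screen: compound-treated cells (1,000/well, pre-plated 4 h) are infected with HCVcc-Cre at roughly 0.5 moi and grown 44 h. Infection is quantified by luciferase signal after 15 min substrate incubation at room temperature.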
Pf growth 48h: inhibits P. falciparum growth in the first generation, 48 h; P. falciparum luciferase growth in erythrocytes, 48 h; Potency, µM (doses to about 28.7 µM), for the others: at the highest dose activity change, negative = inhibition, most hits filed as inhibitors; 310,000 tested, 5.9% active; also: potency is read from the fitted curve at half-maximal effect; % is scaled to controls: 0 for no effect and ±100 for the full control effect
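Firefly luciferase activity from engineered P. falciparum reports growth; inhibitors lower the luminescent signal. Cultures contained 2% hematocrit erythrocytes at 0.1% final parasitemia.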
* = called active by the depositor; u = inconclusive; x = not tested or not shown; + = active, no number; [ ] = another dose, or the depositor's remark. Sampled rows, rich in hits. Any-hit rate of the full collection: about 21%. Unless noted, calls follow the shape of the dose curve; as a rule, active = well fitted inhibition curve with a large enough effect; inconclusive = small, poorly fitted or top-dose-only effect, or another doubt; inactive = no such curve, though single readings can be large or run the other way.

SMILES | CHX counter | Pf growth 96h | Shiga inhibitor | HCMV inh | HCV inh | Pf growth 48h
CC(=O)N[C@@H](CCCNC(=N)N)C(=O)N[C@H](CC1CCCCC1)C(=O)N[C@@H]1CCC2SC[C@@H](C(=O)N[C@H](CCCNC(=N)N)C(=O)N[C@H](Cc3ccc(Cl)cc3)C(N)=O)N2C1=O (stereo partly specified) | -4.6 | x | -4.6 | x | x | x
COc1ccc(NC(=O)C2(S(=O)(=O)c3ccc(C)cc3)CC2)c(OC)c1 | x | x | x | -8.8 | x | x
COc1cc(C(O)c2nc(-c3ccc(F)c(Cl)c3)cs2)ccc1F (stereo unspecified) | x | x | x | -11.8 | x | x
Cc1c(NS(=O)(=O)c2cccc(C(=O)N3CCC(C)CC3)c2)c(=O)n(-c2ccccc2)n1C | x | x | x | 29.1 | 6.6% | x
Cc1ccc(-c2nnn(CCC(=O)NC(C)(C)C)n2)cc1 | 31.9* | 5.5% | 52.3* | -1.3 | -6.2% | 125.2%
COc1ccc(C(CNC(=O)c2ccc(Cl)c(S(=O)(=O)N3CCCC3)c2)N2CCCC2)cc1 (stereo unspecified) | x | 7.38µM* | x | -32.3 | u | 13.1µM*
C/C(=N\NC(=O)Cc1csc(N2CCOCC2)n1)c1ccc(Cl)c(Cl)c1 | 0.4 | -22.2% | 14.8 | -26.5 | u | -15.2%
Cc1c(NC(=O)CN2CCN(C(c3ccccc3)c3ccccc3)CC2)c(=O)n(-c2ccccc2)n1C | -1.1 | -9.3% | -13.1 | -35.0 | u | 10.4µM*
Cn1nnc2c(NCc3ccccc3Cl)ncnc21 | x | x | x | 104.6 | x | x
CCOc1ccc(CNC(=O)c2ccc(Sc3ccc(C)cc3)c(NC(C)=O)c2)cc1 | -2.7 | 33.6% | 1.4 | u | u | 1.7%
CC(=O)NC(=O)c1ccc(-c2ccc(Cl)cc2)o1 | 25.0* | -28.6% | 16.9* | 61.9 | -4.3% | u
CCn1nnc(NC(=O)Cc2ccc(Cl)cc2)n1 | 7.8 | 61.9% | 27.2 | -0.3 | -9.1% | 3.6%
c1ccc(Sc2cccc3ccccc23)c(CNC2=NCCN2)c1 | -2.9 | 0.928µM* | -4.4 | -67.3* | u | 1.17µM*
COc1ccc(Cn2cnc3c(N)c(C)c(C)cc32)cc1 | 10.8 | u | -3.7 | u | -29.5% | 69.4%
COc1ccc(-n2c(CN3CCN(c4ccccc4OC)CC3)nc3ccc([N+](=O)[O-])cc3c2=O)c(OC)c1 | -3.3 | -18.5% | 3.0 | 82.5 | -28.2% | 13.1µM*
Cc1ccc(NC(=O)C2CC(=O)N(CCc3ccccc3)C2)c(C)c1 (stereo unspecified) | 6.8 | -5.1% | -4.2 | -1.3 | -13.0% | -8.4%
O=C(/C=C/c1cccc2ccccc12)c1ccncc1 | 2.0 | u | -7.4 | -82.7* | 15.8µM* | 13.4%
N#C/C(=C\c1ccccc1[N+](=O)[O-])C(=O)NCc1ccccc1 | -0.9 | u | -3.9 | 5.9 | 5.2% | 14.7µM*
COc1ccc(S(=O)(=O)N2CCN(Cc3cccc(Cl)c3)CC2)cc1 | -4.3 | 6.2% | 2.5 | -28.0 | -12.4% | 0.1%
COc1ccccc1/C=N/NC(=O)C1=NNC(c2ccccc2)(c2ccccc2)C1 | 1.7 | u | 13.3 | x | u | 7.38µM*
COc1ccc(NC(=S)NCc2cccs2)cc1 | 19.4* | u | 46.9* | 1.5 | 12.3% | 18.1%
C/C=C1\CN2[C@H]3C[C@@]45c6ccccc6N(C)[C@H]4[C@@H]2CC1C3[C@H]5O (stereo partly specified) | x | x | x | -11.5 | 17.0% | x
Cc1ccc(NC(=O)CSc2nnc(CCCCCNC(=O)OC(C)(C)C)o2)c(C)c1 | -3.6 | 13.1µM* | -3.9 | -20.4 | 3.9% | -13.5%
CCOC(=O)c1ccccc1NC(=O)N(Cc1ccco1)C1CCN(C(C)=O)CC1 | x | x | x | 6.7 | x | x
CCN(Cc1ccccc1)c1ccc(/C=C(\C#N)c2ccccn2)cc1 | 55.6* | u | 98.2* | 47.9 | -4.3% | 10.4%
SMILES | CHX counter | Pf growth 96h | Shiga inhibitor | HCMV inh | HCV inh | Pf growth 48h
COCCn1c(-c2ccco2)nc2nc3ccccc3nc21 | 11.0 | -10.4% | 25.5 | 6.2 | u | -3.9%
C/C(=N\Nc1nc2c(s1)CCCC2)c1ccc(Cl)cc1 | 82.7* | u | 116.5* | 42.8 | -24.0% | u
CC(C)(C)c1ccc(C(=O)NC(=S)Nc2nc3c(s2)CCCC3)cc1 | 69.1* | 86.4% | 112.8* | -76.0* | u | 135.6%
CC1CCC2C(=O)N(c3ccc(NC4CCN(Cc5ccccc5)CC4)c([N+](=O)[O-])c3)C(=O)C2C1 (stereo unspecified) | -1.2 | 18.1% | 20.2 | u | -11.0% | 11.7µM*
CCOc1ccc(-c2cc(C(=O)NCc3ccccc3)c3c(-c4ccc(CC)cc4)[nH]nc3n2)cc1 | x | x | x | 4.4 | x | x
Cc1ccc2[nH]c3c(c2c1)CN(C(=O)CN1c2ccc(F)cc2CCC1C)CC3 (stereo unspecified) | -2.9 | 13.1µM* | 4.2 | 7.3 | u | 11.7µM*
CNC(=O)c1cccc(N2CCCC2=O)c1 | 10.5 | 19.3% | -16.7 | 46.1 | 8.0% | 20.3%
Cc1ccc(N(C(=O)c2ccccc2Cl)C2=NC(C)CS2)c(C)c1 (stereo unspecified) | 8.5 | 14.7µM* | 9.9 | u | u | u
Cc1ccc(N(C)C(=O)Oc2ccc(C(=O)c3ccc(Cl)cc3)cc2)cc1 | 9.6 | 4.65µM* | 14.4 | 16.4 | -13.3% | -4.8%
COc1ccc(C2CC(O)(c3ccccc3)Oc3cc(C)c(Cl)c(C)c32)cc1 (stereo unspecified) | -3.3 | x | -2.9 | x | x | x
COC(=O)C1=C(c2ccc(Cl)c(C(F)(F)F)c2)C[C@@H]2CC[C@H]1N2C(=O)NCc1ccc2c(c1)OCO2 | x | 32.0% | x | -12.9 | 2.1% | u
C[C@@H]1CCCCO[C@H](CN(C)C(=O)Nc2ccc3c(c2)OCO3)[C@@H](C)CN([C@H](C)CO)C(=O)c2cc(NS(=O)(=O)c3ccc(F)cc3)ccc2O1 | x | x | x | -34.7 | x | x
Cc1ccc(NC(=O)COC(=O)Cc2csc(-c3ccc(Cl)cc3)n2)cc1C | 23.4* | 18.8% | + | 1.6 | 2.3% | -3.5%
COC(=O)[C@@]1(Cc2ccc(OC)cc2)[C@H]2c3cc(C(=O)N4CCCC4)n(Cc4ccc(C)o4)c3C[C@H]2CN1C(=O)c1ccccc1 | -3.5 | 2.08µM* | -8.6 | -25.9 | 4.6%[8.37 µM] | u
Cc1cc(C)nc(NC(=O)c2ccc(C)c([N+](=O)[O-])c2)n1 | 2.2 | 49.4% | -8.8 | -36.6 | u | 46.6%
COC(=O)c1ccc(OC)c(Cn2c(=O)n(-c3cccc(Cl)c3)c(=O)c3c4c(sc32)CN(C(C)=O)CC4)c1 | x | x | x | -27.4 | x | x
Cc1noc(Cn2c(=O)c3cc4c(cc3n(CC(=O)Nc3ccc(C(C)C)cc3)c2=O)OCO4)n1 | x | x | x | -21.7 | x | x
O=C(NC(Cc1ccccc1)C(=O)O)/C(=C/c1ccccc1)NC(=O)c1ccco1 (stereo unspecified) | 17.5 | 5.22µM* | -4.5 | 37.7 | 13.5% | 24.7%
Cc1ccc(NC(=O)/C(=C/C=C/c2ccccc2)NC(=O)c2ccccc2)cc1 | -2.7 | -104.5% | -11.6 | -36.5 | 0.4% | u
CCOc1cnc(-c2c(-c3c(Cl)cccc3Cl)noc2C)o1 | -4.0 | u | 4.5 | -60.9* | -19.4% | -13.6%[5.75 µM]
c1ccc2c(N3CCNCC3)nsc2c1 | 15.7* | -22.9% | 7.6 | -107.4* | u | 13.1µM*
Cc1nn(-c2ccc(N3CCCCC3)nn2)c(C)c1CCC(=O)Nc1cc(F)ccc1F | 47.6* | u | 45.4* | 17.5 | u | 45.7%
CCOC(=O)c1ccc2c(c1)n(CC)c(C)[n+]2CC | -3.5 | 30.1% | 15.5 | -1.8 | u | u
CCCCOc1cccc(OCC(=O)Nc2nc3ccccc3[nH]2)c1 | -1.4 | 22.4% | 13.8 | -7.7 | 26.8% | 2.4%
Cc1nc2cc(C(=O)O)ccc2n1-c1ccccc1 | -1.7 | u | 5.1 | -36.0 | 24.1% | x
COc1ccc(CNc2nc(NCc3ccc(OC)c(OC)c3)n(C(=O)c3cccs3)n2)cc1OC | 26.3 | 7.38µM* | 52.7 | 67.0 | u | u
C[C@@H](C(=O)N=c1sc2ccccc2n1C)N1C(=O)C2CC=CCC2C1=O (stereo partly specified) | x | x | x | 37.2 | -17.1% | x
Cc1ccc(-c2csc3ncnc(N4CCN(S(=O)(=O)c5ccc(C#N)cc5)CC4)c23)cc1 | x | x | x | -7.8 | x | x
